Measured values from PubChem BioAssay AID1159580 (chemical genetic matrix, 2015).
Where “and” joins values, the source holds several entries; their conditions need not be identical. Equal values may be shown once. About 2,000 (36%) of roughly 5,500 compounds were called active. About 18% were inconclusive and are not listed. Cut-off read from the data, not from the text of the source: active = normalized growth mostly below about 0.91 (no sharp cut-off); inconclusive = no clear call, values can overlap the other calls; inactive = mostly above about 0.92. The list shows a part of the results.

Assay: chemical genetic growth profiling, strain panel (AID 1159580);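 note: tested at 20 µM; growth read once vehicle control cultures reached saturation at 30 °C; 1 = growth at the plate median or of vehicle wells; lower values mean less growth of the strain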
Settings: S. cerevisiae deletion strains, growth OD

Measured: normalized growth

CN1C[C@H](C(=O)N[C@]2(C)O[C@@]3(O)[C@@H]4CCCN4C(=O)[C@H](Cc4ccccc4)N3C2=O)C[C@@H]2c3cccc4[nH]cc(c34)C[C@H]21
inactive: locus YAL013W, strain DEP1, hits give low values 0.96 | locus YAL021C, strain ccr4, hits give low values 0.95 | locus YAL026C, strain drs2, hits give low values 1.01 | locus YAL030W, strain snc1, hits give low values 0.984 | locus YBL061C, strain skt5, hits give low values 0.996 | locus YBR009C, strain hhf1, hits give low values 1.07 | locus YBR021W, strain FUR4, hits give low values 0.929 | locus YBR023C, strain chs3, hits give low values 1 | locus YBR171W, strain sec66, hits give low values 0.973 | locus YBR229C, strain ROT2, hits give low values 0.983 | locus YBR231C, strain swc5, hits give low values 0.987 | locus YBR279W, strain paf1, hits give low values 0.997 | locus YCL011C, strain gbp2, hits give low values 0.966 | locus YCL016C, strain dcc1, hits give low values 0.998 | locus YCL029C, strain bik1, hits give low values 0.973 | locus YCL061C, strain MRC1, hits give low values 0.998 | locus YCL069W, strain vba3, hits give low values 0.992 | locus YCR088W, strain abp1, hits give low values 0.994 | locus YDL005C, strain med2, hits give low values 0.997 | locus YDL035C, strain GPR1, hits give low values 1.01 | locus YDL040C, strain nat1, hits give low values 1 | locus YDL074C, strain BRE1, hits give low values 0.896 | locus YDL101C, strain DUN1, hits give low values 0.957 | locus YDL134C, strain PPH21, hits give low values 0.992 | locus YDL185W, strain tfp1, hits give low values 0.998 | locus YDL192W, strain arf1, hits give low values 0.988 | locus YDR001C, strain nth1, hits give low values 0.981 | locus YDR069C, strain doa4, hits give low values 0.987 | locus YDR101C, strain arx1, hits give low values 0.996 | locus YDR137W, strain rgp1, hits give low values 1.02 | locus YDR150W, strain NUM1, hits give low values 1 | locus YDR159W, strain sac3, hits give low values 1 | locus YDR162C, strain NBP2, hits give low values 0.987 | locus YDR195W, strain ref2 0.99 | locus YDR297W, strain sur2, hits give low values 0.981 | locus YDR318W, strain mcm21, hits give low values 0.97 | locus YDR334W, strain swr1, hits give low values 0.944 | locus YDR335W, strain msn5, hits give low values 0.992 | locus YDR388W, hits give low values 0.981 | locus YDR392W, strain spt3, hits give low values 0.871 | locus YDR502C, strain sam2, hits give low values 0.968 | locus YEL003W, strain gim4, hits give low values 0.99 | locus YEL037C, strain rad23, hits give low values 0.987 | locus YEL061C, strain CIN8 (second series), hits give low values 0.994 | locus YEL061C, strain CIN8, hits give low values 0.996 | locus YER015W, strain faa2, hits give low values 0.971 | locus YER016W, strain bim1, hits give low values 0.988 | locus YER110C, hits give low values 0.977 | locus YER111C, strain swi4, hits give low values 1.01 | locus YER155C, strain BEM2 (second series), hits give low values 0.964 | locus YER155C, strain BEM2, hits give low values 0.979 | locus YER167W, strain BCK2, hits give low values 0.981 | locus YFR010W, strain ubp6, hits give low values 0.997 | locus YGL078C, strain dbp3, hits give low values 0.982 | locus YGL086W, strain mad1, hits give low values 0.985 | locus YGL167C, strain pmr1, hits give low values 1 | locus YGL173C, strain kem1, hits give low values 0.993 | locus YGL227W, strain vid30, hits give low values 0.996 | locus YGL240W, strain doc1, hits give low values 0.938 | locus YGL248W, strain PDE1, hits give low values 0.945 | locus YGL253W, strain hxk2, hits give low values 0.98 | locus YGR078C, strain PAC10, hits give low values 0.947 | locus YGR135W, strain pre9, hits give low values 0.912 | locus YHR013C, strain ard1, hits give low values 0.971 | locus YHR027C, strain rpn1, hits give low values 0.967 | locus YHR030C, strain SLT2, hits give low values 0.994 and 1.01 | locus YHR079C, strain IRE1 (second series), hits give low values 0.977 | locus YHR079C, strain IRE1, hits give low values 1.01 | locus YHR094C, strain hxt1, hits give low values 0.98 | locus YHR129C, strain ARP1, hits give low values 0.983 | locus YHR142W, strain chs7, hits give low values 1 | locus YHR200W, strain rpn10, hits give low values 0.981 | locus YIL066C, strain RNR3, hits give low values 0.984 | locus YIL073C, strain SPO22, hits give low values 0.98 | locus YIL125W, strain kgd1, hits give low values 0.987 | locus YIR030C, strain dcg1, hits give low values 0.975 | locus YJL092W, strain hpr5, hits give low values 0.985 | locus YJL095W, strain BCK1 (second series), hits give low values 0.98 | locus YJL095W, strain BCK1, hits give low values 0.926 and 1.03 | locus YJL115W, strain asf1, hits give low values 0.983 | locus YJL129C, strain trk1, hits give low values 0.973 | locus YJL134W, strain LCB3, hits give low values 0.984 | locus YJL154C, strain vps35, hits give low values 0.982 | locus YJL164C, strain tpk1, hits give low values 1.02 | locus YJL166W, strain qcr8, hits give low values 0.94 | locus YJL168C, strain set2, hits give low values 0.98 | locus YJL187C, strain SWE1 (second series), hits give low values 0.941 | locus YJL187C, strain SWE1, hits give low values 0.986 | locus YJR043C, strain POL32, hits give low values 0.991 | locus YJR066W, strain TOR1, hits give low values 0.94
active: locus YGR252W, strain gcn5, hits give low values 0.741
